Reference: PubChem BioAssay (NCATS)
Results filed as inconclusive are left out. A number with no mark means an inactive call. Calls come from the whole dose curve; as a rule, active = well fitted cell-killing curve with a large enough effect; inconclusive = small, poorly fitted or top-dose-only effect; inactive = flat fitted curve, though single readings scatter.

Experiment: Cell Viability - LYMP1-002 - Assay at 16 hr (AID 948);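 note: 0% = DMSO alone and full effect = 92 µM tetraoctylammonium bromide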
Details: LYMP1-002 lymphoblastoid cell viability; series mostly up to 92.2 µM; activity change, negative = cytotoxicity: at the top concentration
Description: NIH Chemical Genomics Center [NCGC]
NIH Molecular Libraries Screening Centers Network [MLSCN]
National Institutes of Environmental Health Sciences [NIEHS]
National Toxicology Program [NTP]
We have developed a 1536-well cell-based assay for quantitative high throughput screening (qHTS) against a number of cell lines to determine in vitro cytotoxicity of small molecules. This particular assay uses a human lymphoblastoid cell line (LYMP1-002) purchased from Coriell Institute for Medical Research.
NCGC Assay Protocol Summary:
The CellTiter-Glo luminescent cell viability assay (Promega) is a homogeneous method to measure the number of viable cells in culture. The end point readout of this assay is based on quantitation of intracellular ATP, an indicator of metabolic activity, using the luciferase reaction. Luciferase catalyzes the oxidation of beetle Luciferin to oxyluciferin and light in the presence of ATP. The luminescent signal is proportional to amount of ATP present.
Using the CellTiter-Glo luminescent cell viability assay, the amount of cellular ATP was measured in the lymphoblastoid cell line with complete culture medium following compound treatment for 16 hours. The assay was performed in opaque white Kalypsys 1536-well plates. In the screen, tetraoctylammonium bromide was used as positive control. Library compounds were measured for their ability to cause acute toxicity in the cell line, as reflected by a decrease in intracellular ATP levels, in a concentration-dependent manner. […] AC50 values were determined from concentration-response data modeled with the standard Hill equation.
qHTS protocol for CellTiter Glo lymphoblastoid cellular assay
[Step] [Parameter] [Value] [Description]
1. Reagent; 5 uL; 2500 lymphoblastoid cells/well
2. Time; 5 hr; 37 C incubation
4. Controls; 23 nL; Tetraoctylammonium bromide 6.4pM to 92 uM
5. Time; 16 hr; 37 C incubation
6. Reagent; 5 uL; CellTiter Glo reagent
7. Time; 30 min; Room Temperature
8. Detection; Luminescence; Viewlux plate reader
Keywords: cell viability, cytotoxicity, lymphoblastoid cell line, luminescence, NTPHTS, NTPHTS_NCGC, NIEHS, DSSTox, MLSMR, MLSCN, NIH Roadmap, qHTS, NCGC

Compared with `Oc1ccc(Cl)cc1Cc1ccccc1`, `Oc1ccccc1-c1ccccc1` is higher in “activity change, negative = cytotoxicity” value: -7.33% for the first, -2.92% for the second.

Compared with `OCCOc1ccccc1`, `c1ccc2c(c1)Nc1ccccc1S2` is lower in “activity change, negative = cytotoxicity” value: -2.2% for the first, -4.72% for the second.

First: N[C@@H](Cc1ccc(N(CCCl)CCCl)cc1)C(=O)O
Second: NCC(O)c1ccc(O)cc1 (stereo unspecified)
The “activity change, negative = cytotoxicity” value of the first is lower: -7.43% for the first, -2.21% for the second.

First: CCOP(=S)(OCC)Oc1cc(C)nc(C(C)C)n1
Second: CCCC(C)(COC(N)=O)COC(=O)NC(C)C (stereo unspecified)
The “activity change, negative = cytotoxicity” value of the first is lower: -7.77% for the first, -6.54% for the second.

Compared with `C[C@]12C/C(=C/O)C(=O)C[C@@H]1CC[C@@H]1[C@@H]2CC[C@@]2(C)[C@H]1CC[C@]2(C)O`, `CNCC(O)c1ccc(O)cc1` (stereo unspecified) is higher in “activity change, negative = cytotoxicity” value: -23.7% for the first, -1.57% for the second.

In the case of `Clc1ccc(COC(Cn2ccnc2)c2ccc(Cl)cc2Cl)cc1` (stereo unspecified), the “activity change, negative = cytotoxicity” value is reported as -22.6%.
